Assay results as given in ChEMBL document CHEMBL1961873, “Compounds: GSK PKIS; Assays: Nanosyn kinase panel” (2012).

Each compound was assayed against Tyrosine-protein kinase JAK2 (Homo sapiens) (UniProt O60674). Conditions: at 1 µM.
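Also: mean JAK2 inhibition from the GSK PKIS screen, compounds tested at 1 µM.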

Tyrosine-protein kinase JAK2 (Homo sapiens), sequence (O60674 whole entry): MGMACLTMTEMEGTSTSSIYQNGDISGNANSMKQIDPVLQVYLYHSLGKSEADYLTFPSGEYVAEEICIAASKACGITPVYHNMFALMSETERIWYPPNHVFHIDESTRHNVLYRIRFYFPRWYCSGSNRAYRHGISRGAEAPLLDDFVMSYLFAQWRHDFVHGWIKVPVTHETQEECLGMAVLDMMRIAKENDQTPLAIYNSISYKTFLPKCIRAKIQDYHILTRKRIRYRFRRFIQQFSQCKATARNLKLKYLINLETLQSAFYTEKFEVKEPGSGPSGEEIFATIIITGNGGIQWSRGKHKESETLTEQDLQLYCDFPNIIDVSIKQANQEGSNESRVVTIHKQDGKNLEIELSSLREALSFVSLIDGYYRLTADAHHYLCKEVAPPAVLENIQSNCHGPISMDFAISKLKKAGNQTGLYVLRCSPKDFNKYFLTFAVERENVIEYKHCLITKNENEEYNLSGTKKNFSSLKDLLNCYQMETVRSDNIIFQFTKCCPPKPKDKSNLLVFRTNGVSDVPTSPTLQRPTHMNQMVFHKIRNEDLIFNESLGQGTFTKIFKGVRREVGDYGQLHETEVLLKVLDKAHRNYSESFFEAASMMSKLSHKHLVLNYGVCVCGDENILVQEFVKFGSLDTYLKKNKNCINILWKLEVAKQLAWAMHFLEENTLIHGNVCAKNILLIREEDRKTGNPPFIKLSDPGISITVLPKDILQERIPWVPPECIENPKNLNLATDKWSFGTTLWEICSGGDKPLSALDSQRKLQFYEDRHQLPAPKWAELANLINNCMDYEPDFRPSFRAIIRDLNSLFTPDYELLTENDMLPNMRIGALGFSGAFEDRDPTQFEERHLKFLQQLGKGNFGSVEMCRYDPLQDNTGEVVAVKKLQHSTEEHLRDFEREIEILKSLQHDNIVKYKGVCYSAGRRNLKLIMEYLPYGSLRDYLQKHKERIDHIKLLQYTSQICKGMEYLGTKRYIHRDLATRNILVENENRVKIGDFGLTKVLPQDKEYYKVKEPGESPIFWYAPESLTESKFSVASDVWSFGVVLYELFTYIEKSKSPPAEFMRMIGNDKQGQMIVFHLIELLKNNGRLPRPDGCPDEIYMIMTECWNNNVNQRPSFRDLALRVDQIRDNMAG

Row | SMILES | inhibition
1 | CCN(CC)Cc1ccc(Nc2nccc(-c3cnn4ncccc34)n2)cc1 | 20.9%
2 | CCC(=O)Nc1ccc(C)c(-c2ccc(C(=O)NCC3CC3)cc2)c1 | 1.15%
3 | COc1cc(C)c(N(C)C(=O)CN(C)C)cc1Nc1nc(Nc2cccc(F)c2C(N)=O)c2cc[nH]c2n1 | 1.71%
4 | CCc1cccc(CC)c1/C=C/c1cncc(C(=O)NC)c1 | 1.71%
5 | COc1ccc2cc(-c3c(-c4ccncc4)nc(-c4ccc(S(C)(=O)=O)cc4C)n3C)ccc2c1 | 1.45%
6 | Cc1nnc(-c2ccc(C)c(-c3ccc(C(=O)NCc4ccc(Cl)cc4)cc3)c2)o1 | 1.06%
7 | COc1cc(Nc2ncc(-c3ccccc3)o2)cc(OC)c1OC | 5.24%
8 | NCc1ccc(-n2c(-c3nonc3N)nc3cnccc32)cc1 | 2.09%
9 | COc1cc2ncn(-c3cc(OCCc4ccccc4)c(C(N)=O)s3)c2cc1OC | 0.41%
10 | O=C(Nc1ccc(Oc2ccc3[nH]c(NC(=O)c4ccccc4)nc3c2)cc1)Nc1cc(C(F)(F)F)ccc1F | 4.06%
11 | O=C1Nc2ccc(I)cc2C1=Cc1cc(Br)c(O)c(Br)c1 | 3%
12 | C[C@@H](Oc1cc(-n2cnc3ccc(OCC4CCN(C)CC4)cc32)sc1C(N)=O)c1ccccc1Cl | 2.26%
13 | CN(C)CCOc1ccc(-c2cc(-c3ccc4c(c3)CCC4=NO)c(-c3ccncc3)o2)cc1 | -1.64%
14 | O=C1NC(=O)C(c2cccc(Cl)c2)=C1Nc1ccc(Cl)c(C(=O)O)c1 | 0.7%
15 | NS(=O)(=O)c1ccc(N/N=C2\C(=O)Nc3ccc(C(=O)NCCCn4ccnc4)cc32)cc1 | 4.95%
16 | COc1cc(Nc2ncc3c(C)nc(-c4cccc(C(F)(F)F)c4)n3n2)cc(OC)c1OC | 11.1%
17 | NS(=O)(=O)c1ccc(Nc2cc(-c3ccc(O)c(F)c3)n[nH]2)cc1 | -0.37%

Row | SMILES | inhibition
18 | CCc1ccc(Oc2nccc(-c3c(-c4ccc(F)cc4)ncn3C3CCNCC3)n2)cc1 | 2.94%
19 | CN1CCN(CCCNc2nc3ccc(Oc4ccc(NC(=O)Nc5cc(C(F)(F)F)ccc5F)cc4)cc3[nH]2)CC1 | 6.4%
20 | Fc1ccc(-c2ncn(C3CCNCC3)c2-c2ccnc(Oc3ccc(F)c(F)c3)n2)cc1 | 0.69%
21 | NC(=O)Cc1ccccc1Oc1nccc(-c2c(-c3ccc(F)cc3)ncn2C2CCNCC2)n1 | -0.85%
22 | FC(F)(F)c1cccc(Nc2nccc(-c3cnn4nc(-c5ccccc5)ccc34)n2)c1 | 0.22%
23 | COc1cccc(/C=N/Nc2ncnc3c2cnn3-c2cccc(OC)c2)c1 | 5.22%
24 | CN(c1ccc(NC(=O)Nc2c(Cl)cccc2Cl)cc1)c1ccnc(Nc2cccc(CS(C)(=O)=O)c2)n1 | 20.7%
25 | Cc1ccc(NC(=O)c2ccoc2)cc1-c1ccc(C(=O)NCC2CC2)cc1 | -1.25%
26 | COC(=O)Nc1nc2ccc(Sc3ccc(NC(=O)Nc4cc(C(F)(F)F)ccc4F)cc3)cc2[nH]1 | 2.1%
27 | COc1cc(Nc2ncc3c(C)nc(-c4cccc(Oc5ccccc5)c4)n3n2)cc(OC)c1OC | 2.54%
28 | CCS(=O)(=O)c1ccc(OC)c(Nc2ncc(-c3cccc(-c4ccccc4F)c3)o2)c1 | 2.27%
29 | Cc1ccc(C(=O)NC(C)C)cc1-c1ccc(C(=O)NCC2CC2)cc1 | -1.28%
30 | CS(=O)(=O)CCNCc1ccc(-c2ccc3ncnc(Nc4ccc(OCc5ccccc5)c(Br)c4)c3c2)o1 | -1.02%
31 | O=C(Nc1n[nH]c2cc(-c3ccccc3)ccc12)C1CC1 | 0.77%
32 | COc1ccc(C2=C(N3CCc4ccccc43)C(=O)NC2=O)cc1 | 3.26%
33 | NC(=O)c1cc(-c2ccc(F)cc2)cc(-c2ccncc2)c1N | 1.06%
34 | COc1cc2ncn(-c3cc(OCc4cccs4)c(C(N)=O)s3)c2cc1OC | 1.19%
